Shown are actives, neighbours in structure and some others; about 3.4% of the full set was active somewhere.
GPR151 ag: activators of human GPR151, primary screen, cell-based, PathHunter beta-arrestin, luminescence. activation, % at 11.2 µM. actives 1% (n = 650,000). G-protein coupled receptor 151 (Homo sapiens), Q8TDV0. PathHunter beta-arrestin GPR151 cells. AID 1508602, 2020; in the data active = activation above about 4.9%;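 also: 0% = median of compound wells and 100% = cells with positive control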
FBW7 activator: FBW7 E3 ligase activators, primary screen, biochemical, AlphaScreen, human | F-box/WD repeat-containing protein 7 (Homo sapiens), Q969H0 | AlphaScreen FBW7–phospho-cyclin E peptide binding, activator screen | normalized activity (activation), % at 26.1 µM | actives 0.13% (n = 650,000) | AID 1259310, 2017; in the data active = normalized activity above about 1.9%;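 also: purified mutant Fbw7 with reduced substrate affinity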
MITF inh: MITF inhibitors, primary screen, biochemical, AlphaScreen, human | inhibition, % at 2.6 µM | actives 0.91% (n = 650,000) | AlphaScreen MITF homodimerization, bead proximity signal | AID 1259374, 2018 | Microphthalmia-associated transcription factor (Homo sapiens), O75030; in the data active = inhibition above about 50%;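 also: 0% = vehicle wells with protein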
Target sequence (O75030 whole entry, looked up): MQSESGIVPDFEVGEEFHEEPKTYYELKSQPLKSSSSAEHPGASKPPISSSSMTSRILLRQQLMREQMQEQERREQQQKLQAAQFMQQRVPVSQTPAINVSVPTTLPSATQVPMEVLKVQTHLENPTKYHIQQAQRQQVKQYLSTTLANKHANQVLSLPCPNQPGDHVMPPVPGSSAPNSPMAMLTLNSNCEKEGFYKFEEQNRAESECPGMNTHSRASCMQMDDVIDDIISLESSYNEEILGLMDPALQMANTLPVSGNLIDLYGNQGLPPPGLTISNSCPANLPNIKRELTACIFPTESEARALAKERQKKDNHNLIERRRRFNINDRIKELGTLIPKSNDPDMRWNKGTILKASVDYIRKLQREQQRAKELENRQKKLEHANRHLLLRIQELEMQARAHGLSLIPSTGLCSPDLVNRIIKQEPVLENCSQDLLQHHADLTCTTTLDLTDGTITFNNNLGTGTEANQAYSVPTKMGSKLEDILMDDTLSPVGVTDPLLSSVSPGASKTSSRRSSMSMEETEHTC
TEAD-YAP inh: TEAD-YAP interaction inhibition, primary screen, TEAD-YAP interaction inhibitor project, luminescence, HEK-TIYL cells | inhibition, % at 9.12 µM | TEAD-Gal4/YAP UAS-luciferase luminescence | actives 1.4% (n = 640,000) | AID 1259422, 2018; in the data active = inhibition above about 32%;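 also: 0% = median of test compound wells and 100% = reference inhibitor wells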
MITF confirm: MITF inhibitors, retest of hits, confirmation, biochemical, AlphaScreen, triplicate | shares compounds with MITF inh | AlphaScreen MITF homodimerization, biotin/His-MITF beads | inhibition, % at 2.6 µM | actives 16% (n = 4,700);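 active = inhibition above a cutoff derived from the DMSO control wells, cut at about 28% in these data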;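 also: 0% = MITF dimer wells with DMSO only; inhibitors lower the bead chemiluminescence by keeping MITF from dimerizing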
AS interf DR: AlphaScreen optical interference compounds, dose response, counter-screen, biochemical, HTS; shares compounds with MITF inh; AlphaScreen optical interference counterscreen, cell-free; IC50, µM; actives 6% (n = 480); AID 1259373, 2018; call rule not given here
AlphaScreen intf2: AlphaScreen optical interference compounds, counter-screen for MITF inhibitor project, biochemical, triplicate; shares compounds with MITF inh; LysRS AlphaScreen counterscreen, signal interference; inhibition, % at 2.6 µM; actives 7.6% (n = 4,700);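 active = inhibition above a cutoff derived from the DMSO control wells, cut at about 30% in these data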
The depositor's hits bear a star; ! = not confirmed by another sample.

For O=C(NCCCn1ccnc1)C(=O)NCC1OCCCN1S(=O)(=O)c1ccccc1 (configuration not stated) the results were GPR151 ag 3, FBW7 activator -1, MITF inh 66*, TEAD-YAP inh -2, MITF confirm 35* and AlphaScreen intf2 45*.
CCc1ccccc1-n1c(C)c(C)n2c3c(=O)n(CC(N)=O)c(=O)n(C)c3nc12 was read as GPR151 ag 0, FBW7 activator 1, MITF inh -5 and TEAD-YAP inh -3.
COc1cc(OC)cc(C(=O)N2CCN(Cc3ccccc3C(F)(F)F)CC2)c1 was read as GPR151 ag 2, FBW7 activator 0, MITF inh 62*, TEAD-YAP inh 2, MITF confirm -3 and AlphaScreen intf2 -2.
Screening Cc1cc2nc(N3CCCN(CC(C)C)CC3)nc(C)c2cc1C returned GPR151 ag 3, FBW7 activator 0, MITF inh 0 and TEAD-YAP inh -4.
`O=C(NCCSc1ccccc1)c1cccc(Cl)c1` gave GPR151 ag -1, FBW7 activator 0, MITF inh -11 and TEAD-YAP inh -76.
Cc1ccc2[nH]c(C)c(CCNC(=O)c3cccc([N+](=O)[O-])c3)c2c1 was read as GPR151 ag 0, FBW7 activator 0, MITF inh 74*, TEAD-YAP inh 14, MITF confirm 8 and AlphaScreen intf2 17.
For OC(CN1CCC(Nc2ccc3[nH]ncc3c2)CC1)c1ccc(Br)cc1F (configuration not stated) the results were GPR151 ag 3, FBW7 activator -1, MITF inh 21 and TEAD-YAP inh 8.
For COCc1cc(C)nc(SCC(=O)Oc2ccccc2)c1C#N the results were GPR151 ag -1, FBW7 activator 0, MITF inh -9 and TEAD-YAP inh 1.
CN1CCN(CC(=O)Nc2sc3c(c2C(N)=O)CCCC3)CC1 was read as GPR151 ag -1, FBW7 activator 0, MITF inh 72*, TEAD-YAP inh 6, MITF confirm 17 and AlphaScreen intf2 14.
`Cc1ccc(OCCCCN2CCNCC2)c([N+](=O)[O-])c1` gave GPR151 ag 0, FBW7 activator -1, MITF inh 80*, TEAD-YAP inh 0, MITF confirm -18 and AlphaScreen intf2 2.
CCOC(=O)C1CCCN(Cc2ccc(OC)cc2)C1 (configuration not stated) was read as GPR151 ag 0, FBW7 activator 0, MITF inh 52*, TEAD-YAP inh 7, MITF confirm -5 and AlphaScreen intf2 0.
COc1cc(/C=C2/NC(=O)N(Cc3ccccc3F)C2=O)cc(Cl)c1OC was read as GPR151 ag 1, FBW7 activator 0, MITF inh 8 and TEAD-YAP inh -3.
FC(F)(F)c1ccccc1CN1CCN(Cc2ccc(Br)cc2)CC1 was read as GPR151 ag -1, FBW7 activator 0, MITF inh 82*, TEAD-YAP inh -2, MITF confirm 9 and AlphaScreen intf2 23.
For Clc1ccc(OCCOCCn2cncn2)cc1Cl the results were GPR151 ag -2, FBW7 activator 0, MITF inh 80*, TEAD-YAP inh -3, MITF confirm 8 and AlphaScreen intf2 21.
For Cc1ccc(S(=O)(=O)Nc2ccccc2C(=O)Nc2nc3ccc(Cl)cc3s2)cc1 the results were GPR151 ag 1, FBW7 activator 0, MITF inh -11 and TEAD-YAP inh 2.
`O=C(CC(NCc1ccccn1)C(=O)O)Nc1cccc([N+](=O)[O-])c1` (configuration not stated) gave GPR151 ag -1, FBW7 activator 0, MITF inh 43 and TEAD-YAP inh -3.
`O=C1N[C@@H](COCc2ccccc2)C(=O)N2CCN(C(=O)NC3CCCCC3)C[C@H]12` gave GPR151 ag 2, FBW7 activator 0, MITF inh 72*, TEAD-YAP inh -1, MITF confirm 68*, AS interf DR >6.5 and AlphaScreen intf2 -4.
COc1ccccc1CN1CCN(Cc2ccc(C(F)(F)F)cc2)CC1 was read as GPR151 ag 1, FBW7 activator 0, MITF inh 60*, TEAD-YAP inh -16, MITF confirm 6 and AlphaScreen intf2 13.
`Cc1cccc(C(=O)N2c3ccccc3C(N(C(=O)c3cccc(C)c3)c3ccccc3)CC2C)c1` (configuration not stated) gave GPR151 ag 0, FBW7 activator 0, MITF inh -10 and TEAD-YAP inh -6.
Screening COC(=O)C(=Cc1ccc(OC)c(C(=O)O)c1)C(=O)OC returned GPR151 ag 0, FBW7 activator 0, MITF inh 63*, TEAD-YAP inh -8, MITF confirm -16 and AlphaScreen intf2 -8.
Screening O=C(NNC1=C(Cl)C(=O)C(Cl)(Cl)C1(Cl)Cl)c1ccccc1 returned GPR151 ag 0, FBW7 activator 0, MITF inh 3 and TEAD-YAP inh 10.
Screening Cc1ccc(-c2nc3cc(NC(=O)c4cccnc4)ccc3o2)cc1C returned GPR151 ag 1, FBW7 activator 0, MITF inh 63*, TEAD-YAP inh -34, MITF confirm 7 and AlphaScreen intf2 10.
`O=C(c1cccc(F)c1)N1CCN(CC2CC3C=CC2C3)CC1` (configuration not stated) gave GPR151 ag 0, FBW7 activator 0, MITF inh 58*, TEAD-YAP inh -6, MITF confirm -23 and AlphaScreen intf2 4.
`C=C1c2c(Cl)ccc(O)c2C(O)=C2C(=O)[C@]3(O)C(O)=C(C(N)=O)C(=O)[C@@H](N(C)C)[C@@H]3[C@@H](O)[C@H]12` gave GPR151 ag 0, FBW7 activator 0, MITF inh 63*, TEAD-YAP inh 5, MITF confirm 85*, AS interf DR inactive and AlphaScreen intf2 30*!.
`N=C1C(c2nc3ccccc3[nH]2)=C(O)CN1c1ccc(F)cc1` gave GPR151 ag 1, FBW7 activator 0, MITF inh 3 and TEAD-YAP inh -18.
Screening CC(C)CCNC(=O)c1cccn2c(=O)c3cc4ccccc4cc3nc12 returned GPR151 ag 0, FBW7 activator 0, MITF inh -4 and TEAD-YAP inh -29.
`CCOC(=O)C1=C(C)NC2=C(C(=O)CC(c3cccs3)C2)C1c1ccc(C)s1` (configuration not stated) gave GPR151 ag 0, FBW7 activator 0, MITF inh -2 and TEAD-YAP inh 15.

High-throughput results as filed in PubChem BioAssay.
